Compounds with a hit are over-represented: about 4.2% of the library has one in this group of screens.
Sfp PPTase inh = blocks B. subtilis Sfp PPTase activity | Q9F4F7 | Biochemical Sfp PPTase activity, qHTS | Potency, µM, for the others: largest response in the series, negative = inhibition, most hits filed as inhibitors | 310,000 tested, 3.5% active | AID 1490;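 further: the enzyme is Sfp with the accession as filed and its product quenches rhodamine fluorescence; potency means the concentration at half of the fitted maximal effect; 0% = enzyme reaction without inhibitor and -100% = no enzyme wells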
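With Hepes-Na pH 7.6 buffer containing 10 mM MgCl2, Sfp (15 nM) modified BHQ-2-YbbR (12.5 uM) using rhodamine-CoA (5 uM). Two reads 30 minutes apart at 525/598 nm yielded each well's rate.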
TCR act = activates T cell receptor signaling; primary human leukocytes, anti-CD3, IL-2 HTRF, 48 h; 330,000 tested, under 10 active; Potency, µM (series often up to 9.22 µM), for inactives: top-dose activation of IL-2 secretion, most hits filed as activators; further: % of control where 0% means no effect
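TCR engagement came from a-CD3 beads alone, with compounds added to primary human leukocytes for 48 hr. Secreted IL-2 bridged europium cryptate- and d2-labelled anti-IL-2 antibodies, giving FRET emission at 665nm after 320nm excitation.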
uPA surface inh = blocks generation of uPA at the cell surface | cell surface uPA generation assay, qHTS | Potency, µM (top dose mostly 38.3 µM), without a hit: at the top dose activity change, negative = inhibition, actives largely listed as inhibitors | 330,000 tested, 0.31% active; active means well fitted inhibition curve with a large enough effect; inconclusive means small, poorly fitted or top-dose-only effect; inactive means no such curve, though single readings can be large or run the other way; tested in mouse RAW 264.7 cells; further: potency means the concentration at half of the fitted maximal effect; on the % scale 0 is the no-effect control and ±100 the full control effect; nearly all actives have a fitted effect of over 55% in size
ClpP mod = qHTS Assay for Activators of ClpP. AID 651965, 2013. ATP-dependent Clp protease proteolytic subunit (Bacillus subtilis (strain 168)), P80244. Potency, µM (series often up to 57.5 µM), inactives show top-dose activity change, negative = active. 340,000 tested, 1.9% active. purified B. subtilis ClpP, FRET peptide cleavage, 20 min; active means well fitted falling curve with a large enough effect; inconclusive means small, poorly fitted or top-dose-only effect; inactive means no such curve, though single readings can be large or run the other way; further: potency means the concentration at half of the fitted maximal effect; the source files actives as falling curves though it sought activators and does not explain the sign; nearly all actives have a fitted effect of over 65% in size
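ClpP 10 microg/mL final, pH 8 Tris/KCl buffer with BSA, glycerol, Tween-20; compound pinned in; FRET-FV substrate; RT 20 min; Ex320/Em430; ΔFRET vs ADEP 5.8 microM, DMSO, no enzyme.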
* = called active by the depositor; u = inconclusive; x = no result given; ! = not confirmed by another sample; [ ] = another dose, or the depositor's remark. Unless noted, the call rests on the fitted dose curve; in most records, active means well fitted curve in the direction sought with a large enough effect; inconclusive means small, poorly fitted or top-dose-only effect, or another doubt; inactive means no such curve, though single readings can be large; an effect the other way counts as inactive or inconclusive.

SMILES	Sfp PPTase inh	TCR act	uPA surface inh	ClpP mod
COC(=O)C1=C(C)N(C)C(C)=C(C(=O)OC)C1c1ccsc1	-3%	0%	3%	52%
CCOC(=O)c1cc(-c2ccc(C)cc2)nc2nc(SC)[nH]c(=O)c12	-1%	-9%[46.1 µM]	-7%	14µM*
CCc1ccc2[nH]c(=O)c(CN(Cc3ccccc3)Cc3nnnn3Cc3ccco3)cc2c1	18µM*	2%	-7%	-10%
Cc1cccc(NC(=S)N/N=C/C(C)c2ccccc2)c1C (centres undefined)	79µM*	-21%	-1%	x
O=C(NCC1CCCO1)c1onc(CSc2ccccc2)c1C(=O)O (centres undefined)	5%	-1%	-6%	2%
CCOC(=O)c1ccccc1NC(=O)c1cnc(N2CCOCC2)c2ccccc12	x	x	x	32µM*
CCOC(=O)NC1(Nc2ccc(C)cc2)Oc2ccccc2O1	35µM*	3%[46.1 µM]	-8%	1%
Cc1ccc(S(=O)(=O)n2cc(CO)c3ccccc32)cc1	x	1%	3%	x
CCOc1ccc2[nH]c(=O)c(CN(CCO)C(c3nnnn3C3CCCCC3)C(C)C)cc2c1 (centres undefined)	89µM*	0%	0%	-19%
Oc1ccc(-c2nc(=S)[nH][nH]2)cc1	u	5%[46.1 µM]	-1%	-21%
CCOC(=O)[C@@H](N)CS	28µM*	x	x	x
CC(=O)c1cccc(-n2c(CCC(=O)O)ccc2-c2ccccc2)c1	71µM*	-2%	-11%	-2%
CC[C@@]1(c2ccccc2)C(=O)N(C(=O)OC)N1C(=O)OC	-25%	11%	-6%	2%
O=C1ON=C(c2ccc(Cl)cc2)/C1=C/c1ccc(O)cc1	22µM*	-2%	3%	x
COc1ccc(Br)cc1C(C[N+](=O)[O-])c1c(N)n(C)c(=O)n(C)c1=O (centres undefined)	u	7%	3.5µM*	-3%
NC(=S)Nc1cccc2cnccc12	9%	2%	-3%	-2%
CC(Sc1ccc2ccccc2n1)C(=O)O (centres undefined)	21%	-41%	1%	-2%
O=[N+]([O-])c1ccc(NNC(=S)Nc2ccc(F)cc2)cc1	2.5µM*	3%[46.1 µM]	-1%	-1%
CC1(C)CCC[C@@](C)([C@H]2CC[C@]3(C)[C@@H]2[C@H](O)CC2[C@@]4(C)CC[C@H](O)C(C)(C)[C@@H]4[C@@H](O)C[C@]23C)O1 (some centres undefined)	5%	x	x	x
COCCn1ccc2c(OCC(=O)Nc3cccc(NC(C)=O)c3)cccc2c1=O	x	3%	-6%	u
O=C1CCC(=O)N1CO	9%	x	x	x
COc1ccc(S(=O)(=O)N2CCCCC2)cc1C(=O)N1CCCCCC1	x	-5%	7%	14µM*
COc1ccc(/C=C2\SC(=O)N(CCNC(=O)CN3C(=O)NC4(CCCC4)C3=O)C2=O)cc1	x	0%	-9%	-5%
CCOC(=O)COn1c(=O)c(-c2ccco2)[n+]([O-])c2ccccc21	25µM*	1%	6%	-2%
CCOC(=O)c1ccc2nc(C)c3c(c2c1)OC(C)C3 (centres undefined)	3%	-3%	1%	32µM*
SMILES	Sfp PPTase inh	TCR act	uPA surface inh	ClpP mod
Fc1ccc(-n2cc(-c3ccccc3)c3c(N4CCOCC4)ncnc32)cc1	-14%	-1%	7%	x
CCCCC(=Nc1ccc(N)cc1)C1=C(O)C(C(=O)OC)C(C)(C)CC1=O (centres undefined)	1%	0%	3%	-2%
Cc1ccc(S(=O)(=O)C(CNC(=O)C(=O)NCCc2ccccc2)c2cccs2)cc1 (centres undefined)	x	x	x	-6%
Cc1cccc2sc(NNC(=O)C3COc4ccccc4O3)nc12 (centres undefined)	32µM*	-4%	-8%	-1%
COC(=O)[C@@H](NC(=O)N1CCc2nc(COc3ccccc3)c3c(c2C1)CO[C@@H](C)C3)C(C)C	7%	x	x	x
Nc1nonc1C(=O)N/N=C/c1ccc(-c2ccc(Cl)c(C(=O)O)c2)o1	8.9µM*	-1%	8%	x
Cn1c(SCC(=O)c2ccc(O)c(O)c2)nnc1-c1ccccc1	79µM*	-3%	u	-4%
O=C(/C=C/c1ccc(O)c(O)c1)OC1C(O)CC(OC(=O)/C=C/c2ccc(O)c(O)c2)(C(=O)O)CC1O (centres undefined)	45µM*	3%	2%	-4%
COC(=O)c1ccc(C2c3[nH]c4ccccc4c3C[C@H]3C(=O)N(C)CC(=O)N23)cc1 (some centres undefined)	7%	3%	-4%	x
Cc1ccc(S(=O)(=O)N2CCCCC2CCNC(=O)C(=O)NCc2ccccc2)cc1 (centres undefined)	x	2%	8.9µM*	-7%
Fc1ccc(NC(=S)NCCN2CCOCC2)cc1	10%	-2%	-1%	x
CCOC(=O)C(C(=O)OCC)C1N=C(N)N=C2Oc3ccccc3N21 (centres undefined)	-6%	5%	-5%	25µM*
CN(CC(=O)Nc1cc(Cl)ccc1-n1cncn1)Cc1ccccc1N1CCOCC1	x	x	x	0%
CCOC(=O)c1cnc(-n2nc(C)cc2C)nc1NC1CCCC1	32µM*	2%	-2%	x
N#CC(C#N)=Cc1cn(-c2ncc(C(F)(F)F)cc2Cl)c2ccccc12	-1%	5%	0%	16µM*
Cc1cccc(CN2C(=O)c3ccccc3S(=O)(=O)c3ccc(C(=O)N4CCN(c5cc(C)ccc5C)CC4)cc32)c1	x	x	x	-2%
Cc1cc(NCCCN(C)C)n2nc(-c3cccs3)cc2n1	10%	-5%[46.1 µM]	-4%	28µM*
CCOC(=O)CN(c1ccccn1)S(=O)(=O)c1ccccc1	17%	1%	2%	32µM*
COc1ccc(C2NCCc3c2[nH]c2ccccc32)cc1COc1ccc(F)cc1 (centres undefined)	45µM*	-6%[46.1 µM]	u	-2%
Cc1ccc(S(=O)(=O)Nc2ccc(Br)cc2C(NCC(=O)O)c2ccccc2)cc1 (centres undefined)	-7%	12%[46.1 µM]	0%	-2%
Cc1sc2ncnc(Sc3nnnn3-c3ccccc3)c2c1C	u	1%	u	32µM*!
O=CNc1c(Cl)cc2c(c1Cl)Cc1cc([N+](=O)[O-])ccc1-2	x	-1%	-7%	0%
Cc1ccc(S(=O)(=O)N(C)c2ccc(C(=O)Nc3ccccc3C(=O)N3CCOCC3)cc2)cc1	11%	-3%	3%	18µM*
COc1ccc(S(=O)(=O)N(C(=O)C(C)C)c2ccc3oc(=O)sc3c2)cc1	u	-8%	x	-1%
O=C(COC(=O)c1ccccc1OCCOc1ccccc1)Nc1ccc(Br)cc1	x	x	x	-6%
SMILES	Sfp PPTase inh	TCR act	uPA surface inh	ClpP mod
O=C1C2C3C=CC(C3)C2C(=O)N1c1ccncc1 (centres undefined)	15%	-5%	3%	u
Cc1cccc(C)c1NC(=O)c1cnccn1	13%	x	1%	-2%
CCCn1c(=O)[nH]c(=O)c2c1nc(-c1ccc(OC(F)(F)C(F)C(F)(F)F)cc1)n2CCOC (centres undefined)	-3%	2%	2%	28µM*
CC12CCC(=O)N1c1c(sc3nc(N4CCOCC4)c4c(c13)CCCC4)C(=O)N2 (centres undefined)	u	-5%	2%	25µM*
O=[N+]([O-])c1cc(C=NN2CCCCCC2)ccc1Cl	x	-4%	0%	28µM*
CC(C)=NNc1nc2c(c(=O)[nH]c(=O)n2C)n1CCc1ccccc1	u	6%	0%	x
CCn1cc(C(=O)NC(=S)Nc2ccccc2[N+](=O)[O-])cn1	79µM*	3%	-8%	1%
COc1ccc(Cl)cc1C(=O)NCC(c1ccc(N(C)C)cc1)N1CCOCC1 (centres undefined)	x	x	x	0%
COc1ccc(-n2c(SCC(=O)c3ccc(Cl)cc3)nc3c([nH]c4ccccc43)c2=O)cc1	x	x	x	-3%
